Assay results reported in PubChem BioAssay (NCI).
About 83,000 compounds went through this panel and 20% of them were active in at least one assay; those are over-represented in the sample as a whole.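 96-well plates, one dose, 48 hours. Percent growth reported; active if below 10.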 Values without a mark were called inactive. Active and inactive are the calls of the source.

Experiments:
Experiment in all cases: NCI-60 one-dose screen, 48 h (100 = growth as untreated, 0 = no growth, -100 = all killed)
Details in all cases: 10 µM unless noted
NCI-H23 lung = test system: NCI-H23 lung
NCI-H226 lung = test system: NCI-H226 lung
NCI-H322M lung = test system: NCI-H322M lung
HOP-62 NSCLC = test system: HOP-62 NSCLC
NCI-H460 lung = test system: NCI-H460 lung
HOP-92 NSCLC = test system: HOP-92 NSCLC
NCI-H522 lung = test system: NCI-H522 lung
A549/ATCC NSCLC = test system: A549/ATCC NSCLC
786-0 renal = test system: 786-0 renal
COLO 205 colon = test system: COLO 205 colon
DU-145 prostate = test system: DU-145 prostate
MALME-3M melanoma = test system: MALME-3M melanoma
MDA-MB-231 breast = test system: MDA-MB-231 breast
RXF 393 renal = test system: RXF 393 renal
SF-268 CNS = test system: SF-268 CNS
SF-295 CNS = test system: SF-295 CNS
SF-539 CNS = test system: SF-539 CNS
UACC-257 melanoma = test system: UACC-257 melanoma
M14 melanoma = test system: M14 melanoma

Compound | growth (NCI-H23 lung) | growth (NCI-H226 lung) | growth (NCI-H322M lung) | growth (HOP-62 NSCLC) | growth (NCI-H460 lung) | growth (HOP-92 NSCLC) | growth (NCI-H522 lung) | growth (A549/ATCC NSCLC) | growth (786-0 renal) | growth (COLO 205 colon) | growth (DU-145 prostate) | growth (MALME-3M melanoma) | growth (MDA-MB-231 breast) | growth (RXF 393 renal) | growth (SF-268 CNS) | growth (SF-295 CNS) | growth (SF-539 CNS) | growth (UACC-257 melanoma) | growth (M14 melanoma)
COc1ccc(-c2nc(SCC(=O)Nc3ccc(C(=O)/C=C/c4ccc(Cl)cc4)cc3)[nH]c(=O)c2C#N)cc1 | 85.4% | 96.3% | 88.8% | 100% | 99.1% | 81.7% | 77.4% | 101% | 105% | 86.8% | 103% | 95.4% | 38.1% | 97.3% | 102% | 98.5% | 85.8% | 102% | 77.9%
COc1ccc(NC(=O)c2ccc(/C=C/C(=O)c3ncc[nH]3)cc2)cc1 | 64.7% | 96.5% | 85.4% | 79.1% | 64% | 104% | 51.4% | 81.5% | 67.1% | 72.4% | 34.1% | 95.1% | 91.6% | 76.9% | 72.4% | 88.4% | 64.1% | 97.8% | 87.3%
C=C1C(=O)O[C@H]2[C@H]1CC/C(C=Nc1ccc(C(F)(F)F)cc1N)=C\CC[C@@]1(C)O[C@@H]21 | 12.4% | 42.5% | 54% | 47.6% | 15.3% | 27% | -56.6% (active) | 59.7% | 25% | -74.3% (active) | 17.4% | -13.3% (active) | -26.4% (active) | -35.5% (active) | 23.7% | 45.4% | -7.2% (active) | 13% | 5.33% (active)
NCCNc1nc(Nc2ccc(-c3nc4ccccc4[nH]3)cc2)c2cn[nH]c2n1 | 57.9% | 81.4% | 98.9% | 97.5% | 54.9% | 60.4% | 16.6% | 101% | 93% | 20.8% | 90.9% | 68% | 18.8% | 43% | 68.1% | 62.9% | -9.77% (active) | 104% | 96.1%
O=C1c2c(O)cc(O)cc2-c2c(-c3ccc(O)cc3)oc3cc(O)cc1c23 | 39.9% | 61.2% | 65.2% | 22.1% | 10% | 44.6% | 11% | 43.2% | 41.8% | 86.2% | 40.9% | 54.7% | 66.8% | 62.1% | 50.7% | 29.1% | 25.2% | 67.5% | 46.1%
CN(C)c1ccc(N=Nc2ccc(Br)cn2)c(O)c1 | 19.3% | 7.29% (active) | 21.1% | 18.5% | 3.96% (active) | 50.3% | 14.4% | 10.3% | 20.5% | 7.48% (active) | 24.7% | 17.8% | 34.1% | 55.5% | 16.8% | 17.4% | -10.2% (active) | -11.5% (active) | -1.74% (active)
COc1cc(/C=C/C(=O)c2cccnc2Nc2ccc(F)cc2)cc(OC)c1OC | 40.2% | 43% | 103% | 43.6% | 22.5% | 37.7% | 29.7% | 32.9% | 70.3% | 83.9% | 0.388% (active) | 94.2% | 37.9% | 22.6% | 21.6% | 57.6% | 56.1% | 31.9% | 70%
COc1cc(-c2nn(-c3ccc(C(=O)O)cc3)cc2C(=O)O)ccc1O | 63% | 102% | 98.5% | 61.6% | 61.9% | 58.8% | 12% | 78.2% | 78.3% | 113% | 89.3% | 57.1% | 93.3% | 91.5% | 70.3% | 94.4% | 47.7% | 103% | 33.5%
CC1C(/C=N/Nc2ccccc2)C(C#N)(C#N)C1(C#N)C#N (centres undefined) | 78.6% | 88% | 75.1% | 57.1% | 87.9% | 90.5% | 53.9% | 85.1% | 92.9% | 105% | 89.7% | 99.2% | 70.1% | 105% | 75.4% | 70.9% | 102% | 98.6% | 33.2%
NC(=NCCCOc1ccc(Cl)cc1)Nc1ccc(Cl)cc1 | 23.4% | 107% | 31.8% | 33.9% | 48% | 21.6% | 27.8% | 24.1% | 58.4% | -65.6% (active) | 16.9% | -20.8% (active) | -6.18% (active) | 79.3% | 36.6% | 17.9% | 31.4% | 6.24% (active) | -35.7% (active)
CC/C=C\C[C@H](O)C/C=C1/C(=O)C=C[C@@]1(C)C/C=C\CCCC(=O)OC | 87.2% | 121% | 106% | 104% | 110% | 99.6% | 81.2% | 88.6% | 100% | 113% | 112% | 101% | 104% | 115% | 106% | 107% | 93.6% | 87.1% | 101%
Cc1cc(N2CCCCCC2)nc(NC2CCCC(Nc3ccnc4cc(Cl)ccc34)C2)n1 (centres undefined) | -50.8% (active) | -61.3% (active) | -70.9% (active) | -83% (active) | -82.2% (active) | -82% (active) | -72% (active) | -68.3% (active) | -96.3% (active) | -80.1% (active) | -70.7% (active) | -89% (active) | -88.5% (active) | -81% (active) | -70% (active) | -85.1% (active) | -92.1% (active) | -78.9% (active) | -86.5% (active)
CCCCCC(=O)Oc1ccc(/C(=C(\C)c2ccc(OC)cc2)c2ccc(OCCN3CCCCC3)cc2)cc1 | 67.1% | 98.7% | 78.2% | 63.1% | 51.6% | 81.7% | 74.6% | 53.2% | 46.8% | -32.6% (active) | 79.8% | 64.3% | 66.1% | 70.2% | 71.1% | 38.9% | 40.8% | 8.72% (active) | -39.2% (active)
COc1cc2c(cc1O)CC[C@@H]1[C@@H]2CC[C@]2(C)[C@@H](OCCCN(C)C)CC[C@@H]12 | -30% (active) | 9.47% (active) | -22.3% (active) | -57.8% (active) | -61.4% (active) | -18.2% (active) | -90.8% (active) | -33.7% (active) | -83.8% (active) | -71% (active) | -10.3% (active) | -76.1% (active) | -70.2% (active) | -88.3% (active) | -24.3% (active) | -79.8% (active) | -85% (active) | -77.4% (active) | -78.8% (active)
CN1CCN(c2nc(NCCCNc3ccnc4cc(Cl)ccc34)c3ccccc3n2)CC1 | 72.5% | 70% | 64.3% | 49% | 28.5% | 68.4% | 20.2% | 29.2% | 74.6% | -6.18% (active) | 59.8% | -66.3% (active) | -8.42% (active) | 43.3% | 66.2% | 62.5% | -71% (active) | 17.7% | -85.6% (active)
CC(C)CSc1nc(N)nc2c1ncn2C1OC(CO)C(O)C1O (centres undefined) | 106% | 101% | 101% | 95.2% | 104% | 147% | 92.6% | 102% | 121% | 101% | 115% | 99.5% | 104% | 98.7% | 99.9% | 72.3% | 94.7% | 104% | 116%
